# Experimental data: PubChem BioAssay (NCI)
# The panel holds about 83,000 compounds, 20% with a hit somewhere; the sample as a whole holds those more often.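 48-hour exposure, single concentration, 96-well plates; percent growth endpoint where 0 means no net growth. Active: below 10.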 Values without a mark were called inactive. The source made the active and inactive calls.
# Test system: U251 CNS
# Assay: NCI-60 one-dose screen, 48 h (100 = growth as untreated, 0 = no growth, -100 = all killed)
# Conditions: 10 µM unless noted
row,SMILES,growth
1,CCCNC(=O)Oc1ccc(/C(=C(/C)Cc2ccc(OC)cc2)c2ccc(OCCCN(C)C)cc2)cc1,63.5%
2,C/C(=N\NC(=O)c1ccccc1O)c1cccc(/C(C)=N/NC(=O)c2ccccc2O)n1,20%
3,COCCn1c(-c2csc(-c3cn(C)c4ccc(OC)cc34)n2)cc2cccnc21,48.4%
4,Cn1c(=O)c2[nH]c(N/N=C/c3ccccc3Br)nc2n(C)c1=O,111%
5,O=C(Nc1nn(-c2ccc(Cl)cc2Cl)nc1-c1ccccc1)c1ccccc1,93.6%
6,C=C1C(=O)O[C@H]2[C@H]1CC/C(COC(=O)NCc1ccc(Cn3c(=O)sn(CCI)c3=O)cc1)=C\CC[C@@]1(C)O[C@@H]21,73.3%
7,Brc1c2c(c(Br)c3ccccc13)CCCC2,91.2%
8,CS(=O)(=O)c1cccc(-c2c(-c3cccc(OS(N)(=O)=O)c3)nc3sccn23)c1,100%
9,Oc1ccc(CCn2c(O)c(/C=C3\CN=c4ccccc4=N3)sc2=S)cc1,80.3%
10,O=C(O)[C@@H]1c2ccccc2-c2ccccc2[C@H]1C(=O)O,106%
11,Cn1cc(-c2csc(-c3ccc(Cl)cc3)n2)c2cccnc21,4.92% [100 µM] (active)
12,NC(=O)c1c(NC(=O)c2ccccc2)sc2c1CCC(=O)C2,17.6%
13,Cc1cc(Cl)ccc1Nc1nc(C(F)(F)F)ccc1C(=O)N/N=C/c1ccc([N+](=O)[O-])cc1,-13.9% (active)
14,N#Cc1c(NC(=O)c2ccccc2)sc2c1CCC(=O)C2,13.4%
15,Cc1ccc(-c2nn(-c3ccccc3)cc2C=C2C(=O)ON=C2C(C)C)cc1,52.4%
16,CC(C)n1cnc2c(=S)nc[nH]c21,98.9%
17,CN1C(=O)/C(=C/c2ccc(C(=O)Nc3ncc(Cc4ccc(Cl)cc4)s3)cc2)SC1=S,61.7%
18,O=C(Nc1ccc(NC(=O)c2cc(=O)[nH]c3ccccc23)cc1)Nc1cccc(C(F)(F)F)c1,19.5%
19,O=C(NCCCCNC(=O)OCc1ccc2c(Cl)cc(Cl)c(O)c2n1)OCc1ccc2c(Cl)cc(Cl)c(O)c2n1,9.05% (active)
20,CCC(C)N(c1ccc(Cl)cc1)c1nc(-c2ccc(Br)cc2)cs1 (stereo not given),98%

row,SMILES,growth
1,COc1cc(-n2cc(-c3cc(O)c(C/C=C(\C)CCC=C(C)C)c(O)c3)nn2)cc2c1O[C@]1(C)CC[C@@H](O)C(C)(C)[C@H]1C2,4.31% (active)
2,C=CCn1c(SCC(=O)Nc2ccc(C(=O)/C=C/c3ccc(Cl)cc3)cc2)nnc1-c1cc(-c2ccc(S(N)(=O)=O)cc2)nc2ccccc12,71.2%
3,Clc1ccc2c(c1)N(c1ncnc3ccc(-c4cnc5[nH]ncc5c4)cc13)CC2,39.8%
4,O=C(Nc1ccc(-c2nc(N3CCOCC3)c3cccn3n2)cc1)Nc1cccnc1,7.85% (active)
5,CCc1ccc(Oc2cn[nH]c2-c2ccc(OCCc3ccc(F)cc3)cc2O)cc1,53.5%
6,C#Cc1cccc(Nc2ncnc3ccc(-c4cnc(N)nc4)cc23)c1,54.7%
7,Oc1c(Cl)cc(Cl)c2ccc(Cn3cc(-c4cc(C(F)(F)F)cc(C(F)(F)F)c4)nn3)nc12,105%
8,COc1cc(N2C(=O)[C@H](O)C2c2ccc(SC)cc2)cc(OC)c1OC (stereo not given in full),14.4%
9,OCCCC1CCN(C(Cc2ccccc2)c2ccccc2)CC1 (stereo not given),93.2%
10,CNC(=O)c1c(NC(=O)c2ccc(C(F)(F)F)cc2)sc2c1CCC(=O)C2,-12.8% (active)
11,CC/C(=C(/c1ccc(Cl)cc1)c1ccc(OCCN2CCCC2)cc1)c1ccc(OC)cc1,45.3%
12,O=C1Nc2ccccc2/C1=C\c1nc(-c2ccccc2F)n2ccccc12,-3.26% (active)
13,Cc1cc(=O)[nH]c2c(C#N)cnn12,102%
14,COc1ccc(C/C(C)=C(/c2ccc(OCCN3CCCCC3)cc2)c2ccc(OC(=O)NCc3ccccc3)cc2)cc1,-97.5% (active)
15,COc1ccc(CC(C#N)c2cc3ccccc3[nH]2)cc1 (stereo not given),89.3%
16,N#CC1CCc2c(c(-c3cn[nH]c3C(F)(F)F)nc3c(F)cc4[nH]ncc4c23)C1 (stereo not given),28.9%
17,Cn1ccnc1C(=O)C(=O)Nc1ccc(CC(=O)Nc2ccccc2)cc1,108%
18,Cc1ccc(/C=N/Nc2nc(Nc3ccccc3)nc(-n3nc(C)cc3C)n2)cc1,33.8%
19,Cc1nc2ncnc(Cl)c2[nH]1,91.3%
20,COc1ccc2[nH]cc(-c3nc(-c4c[nH]c5ccncc45)cs3)c2c1,-49.4% (active)

# Test system: PC-3 prostate
# Assay: as above
# Conditions: 10 µM unless noted
row,SMILES,growth
1,CCCNC(=O)Oc1ccc(/C(=C(/C)Cc2ccc(OC)cc2)c2ccc(OCCCN(C)C)cc2)cc1,74.4%
2,C/C(=N\NC(=O)c1ccccc1O)c1cccc(/C(C)=N/NC(=O)c2ccccc2O)n1,48%
3,COCCn1c(-c2csc(-c3cn(C)c4ccc(OC)cc34)n2)cc2cccnc21,19.2%
4,Cn1c(=O)c2[nH]c(N/N=C/c3ccccc3Br)nc2n(C)c1=O,98.4%
5,O=C(Nc1nn(-c2ccc(Cl)cc2Cl)nc1-c1ccccc1)c1ccccc1,84.3%
6,C=C1C(=O)O[C@H]2[C@H]1CC/C(COC(=O)NCc1ccc(Cn3c(=O)sn(CCI)c3=O)cc1)=C\CC[C@@]1(C)O[C@@H]21,75.6%
7,Brc1c2c(c(Br)c3ccccc13)CCCC2,93.6%
8,CS(=O)(=O)c1cccc(-c2c(-c3cccc(OS(N)(=O)=O)c3)nc3sccn23)c1,106%
9,Oc1ccc(CCn2c(O)c(/C=C3\CN=c4ccccc4=N3)sc2=S)cc1,60.2%
10,O=C(O)[C@@H]1c2ccccc2-c2ccccc2[C@H]1C(=O)O,90.9%
11,Cn1cc(-c2csc(-c3ccc(Cl)cc3)n2)c2cccnc21,-16.7% [100 µM] (active)
12,NC(=O)c1c(NC(=O)c2ccccc2)sc2c1CCC(=O)C2,10.1%
13,Cc1cc(Cl)ccc1Nc1nc(C(F)(F)F)ccc1C(=O)N/N=C/c1ccc([N+](=O)[O-])cc1,-43.7% (active)
14,N#Cc1c(NC(=O)c2ccccc2)sc2c1CCC(=O)C2,12%
15,Cc1ccc(-c2nn(-c3ccccc3)cc2C=C2C(=O)ON=C2C(C)C)cc1,63.5%
16,CC(C)n1cnc2c(=S)nc[nH]c21,98.7%
17,CN1C(=O)/C(=C/c2ccc(C(=O)Nc3ncc(Cc4ccc(Cl)cc4)s3)cc2)SC1=S,55.1%
18,O=C(Nc1ccc(NC(=O)c2cc(=O)[nH]c3ccccc23)cc1)Nc1cccc(C(F)(F)F)c1,69.8%
19,O=C(NCCCCNC(=O)OCc1ccc2c(Cl)cc(Cl)c(O)c2n1)OCc1ccc2c(Cl)cc(Cl)c(O)c2n1,18.8%
20,CCC(C)N(c1ccc(Cl)cc1)c1nc(-c2ccc(Br)cc2)cs1 (stereo not given),99.9%

row,SMILES,growth
1,COc1cc(-n2cc(-c3cc(O)c(C/C=C(\C)CCC=C(C)C)c(O)c3)nn2)cc2c1O[C@]1(C)CC[C@@H](O)C(C)(C)[C@H]1C2,16.2%
2,C=CCn1c(SCC(=O)Nc2ccc(C(=O)/C=C/c3ccc(Cl)cc3)cc2)nnc1-c1cc(-c2ccc(S(N)(=O)=O)cc2)nc2ccccc12,71.8%
3,Clc1ccc2c(c1)N(c1ncnc3ccc(-c4cnc5[nH]ncc5c4)cc13)CC2,23.8%
4,O=C(Nc1ccc(-c2nc(N3CCOCC3)c3cccn3n2)cc1)Nc1cccnc1,3.8% (active)
5,CCc1ccc(Oc2cn[nH]c2-c2ccc(OCCc3ccc(F)cc3)cc2O)cc1,72.2%
6,C#Cc1cccc(Nc2ncnc3ccc(-c4cnc(N)nc4)cc23)c1,27.1%
7,Oc1c(Cl)cc(Cl)c2ccc(Cn3cc(-c4cc(C(F)(F)F)cc(C(F)(F)F)c4)nn3)nc12,74.8%
8,COc1cc(N2C(=O)[C@H](O)C2c2ccc(SC)cc2)cc(OC)c1OC (stereo not given in full),22.4%
9,OCCCC1CCN(C(Cc2ccccc2)c2ccccc2)CC1 (stereo not given),70.8%
10,CNC(=O)c1c(NC(=O)c2ccc(C(F)(F)F)cc2)sc2c1CCC(=O)C2,-30.9% (active)
11,CC/C(=C(/c1ccc(Cl)cc1)c1ccc(OCCN2CCCC2)cc1)c1ccc(OC)cc1,47.5%
12,O=C1Nc2ccccc2/C1=C\c1nc(-c2ccccc2F)n2ccccc12,44.1%
13,Cc1cc(=O)[nH]c2c(C#N)cnn12,107%
14,COc1ccc(C/C(C)=C(/c2ccc(OCCN3CCCCC3)cc2)c2ccc(OC(=O)NCc3ccccc3)cc2)cc1,-95.9% (active)
15,COc1ccc(CC(C#N)c2cc3ccccc3[nH]2)cc1 (stereo not given),75.6%
16,N#CC1CCc2c(c(-c3cn[nH]c3C(F)(F)F)nc3c(F)cc4[nH]ncc4c23)C1 (stereo not given),43.6%
17,Cn1ccnc1C(=O)C(=O)Nc1ccc(CC(=O)Nc2ccccc2)cc1,107%
18,Cc1ccc(/C=N/Nc2nc(Nc3ccccc3)nc(-n3nc(C)cc3C)n2)cc1,31.1%
19,Cc1nc2ncnc(Cl)c2[nH]1,90.5%
20,COc1ccc2[nH]cc(-c3nc(-c4c[nH]c5ccncc45)cs3)c2c1,42.4%
